Potency and affinity values are given separately. The source made the active and inactive calls.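 How the source made its calls: active means compounds whose mean inhibitory potency against the glutamate signal is under 30 µM; inactive means the rest.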
Biological target: Metabotropic glutamate receptor 3 (Rattus norvegicus) (UniProt P31422)
Assay: inhibition of rat mGlu3 glutamate signaling – HEK/GIRK cells, thallium flux, dose response (AID 651839)
Details: HEK293 GIRK rat mGlu3, thallium flux fluorescence; series mostly up to 30 µM

Metabotropic glutamate receptor 3 (Rattus norvegicus), sequence (P31422 whole entry, looked up): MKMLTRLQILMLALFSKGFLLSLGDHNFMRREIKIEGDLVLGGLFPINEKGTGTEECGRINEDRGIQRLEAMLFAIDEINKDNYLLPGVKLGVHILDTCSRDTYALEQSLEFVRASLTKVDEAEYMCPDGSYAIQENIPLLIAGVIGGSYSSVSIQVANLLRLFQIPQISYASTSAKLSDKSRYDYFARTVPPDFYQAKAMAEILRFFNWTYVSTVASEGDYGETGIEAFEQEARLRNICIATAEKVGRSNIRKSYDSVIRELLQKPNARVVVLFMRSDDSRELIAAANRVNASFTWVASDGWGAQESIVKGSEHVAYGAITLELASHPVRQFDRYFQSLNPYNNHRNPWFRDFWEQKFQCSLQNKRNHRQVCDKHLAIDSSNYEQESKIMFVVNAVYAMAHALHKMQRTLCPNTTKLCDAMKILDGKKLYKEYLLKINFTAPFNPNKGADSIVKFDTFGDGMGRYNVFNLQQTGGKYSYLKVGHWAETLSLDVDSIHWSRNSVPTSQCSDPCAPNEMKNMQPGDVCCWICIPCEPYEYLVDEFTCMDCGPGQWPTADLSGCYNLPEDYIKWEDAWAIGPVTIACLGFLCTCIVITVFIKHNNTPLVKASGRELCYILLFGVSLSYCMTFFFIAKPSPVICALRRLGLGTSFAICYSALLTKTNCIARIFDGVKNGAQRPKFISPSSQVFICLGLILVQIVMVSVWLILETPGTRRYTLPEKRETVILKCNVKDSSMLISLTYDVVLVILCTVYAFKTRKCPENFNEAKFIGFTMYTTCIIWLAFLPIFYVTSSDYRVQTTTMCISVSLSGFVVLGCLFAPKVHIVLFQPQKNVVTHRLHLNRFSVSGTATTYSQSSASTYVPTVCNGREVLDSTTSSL

outcome, inactive:
COc1ccc(C#Cc2ccc(C(=O)NCCC(C)(C)C)cc2)c(F)c1
COc1ccc(COc2ccc(C(=O)N3CCC(OC)C3)cc2)cc1 (stereo not given)
O=C(c1ccc2cc(-c3ccncc3)ccc2c1)N1CCCC(CO)C1 (stereo not given)
COc1ccc(C#Cc2ccc(C(=O)NC(C)(C)CO)cc2)c(F)c1
COc1ccc(COc2ccc(C(=O)N3CC[C@@H](O)C3)cc2)cc1
COc1ccc(COc2ccc(C(=O)N3CCCC(OC)C3)cc2)cc1 (stereo not given)
COc1ccc(C#Cc2ccc(C(=O)NCC(C)(C)O)cc2)c(F)c1
COc1ccc(COc2ccc(C(=O)N3CC[C@H](O)C3)cc2)cc1
COc1ccc(COc2ccc(C(=O)N3CCC(CO)C3)cc2)cc1 (stereo not given)
COc1ccc(COc2ccc(C(=O)NCCC(C)(C)C)cc2)cc1

Source: PubChem BioAssay AID651839 (Vanderbilt Specialized Chemistry Center, 2012)
